Screening results as filed in PubChem BioAssay.
Rows were chosen to be rich in hits. Some 32% of all compounds tested hit in one or more screens of this group.
CYP2C19 inhib – blockers of cytochrome P450 2C19 activity – biochemical, luminescence, ADME assay, primary screen. P33261. CYP2C19 Supersomes, luciferin-H EGE luminescence, 30 min. inhibition, % at 5 µM. 96,000 tested, 21% active;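 active = CYP2C19 inhibition above a set limit at 5 µM in the primary screen, cut at about 50% in these data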
CYP2C9 inhib – blockers of cytochrome P450 2C9 activity – biochemical, luminescence, ADME assay, primary screen | CYP2C9 Supersomes, luciferin-H conversion | inhibition, % at 5 µM | 96,000 tested, 20% active | P11712;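 active = blocking of liver enzyme CYP2C9 beyond about 50% at 5 µM, limit read from the data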
Target sequence (P11712 whole entry, looked up): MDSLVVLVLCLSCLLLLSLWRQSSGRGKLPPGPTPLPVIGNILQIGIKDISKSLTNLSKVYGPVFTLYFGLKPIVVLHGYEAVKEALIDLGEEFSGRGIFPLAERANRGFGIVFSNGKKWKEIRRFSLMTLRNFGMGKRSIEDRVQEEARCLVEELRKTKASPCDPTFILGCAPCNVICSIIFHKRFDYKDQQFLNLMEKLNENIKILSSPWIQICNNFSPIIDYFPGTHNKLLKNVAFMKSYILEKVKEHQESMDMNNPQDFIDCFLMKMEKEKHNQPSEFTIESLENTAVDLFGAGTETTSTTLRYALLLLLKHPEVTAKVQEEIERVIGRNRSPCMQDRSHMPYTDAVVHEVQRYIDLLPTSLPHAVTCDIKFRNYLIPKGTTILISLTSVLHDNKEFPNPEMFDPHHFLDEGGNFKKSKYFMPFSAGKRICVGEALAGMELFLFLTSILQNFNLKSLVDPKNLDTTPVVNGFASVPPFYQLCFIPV
CYP2C9 act – human CYP2C9 activators, primary screen, biochemical, luminescence; 96,000 tested, 1.4% active; recombinant CYP2C9, luciferin-H conversion; stronger effect = higher value; factor 1 = untreated enzyme, 0 = blocked; activation factor at 5 µM; Cytochrome P450 2C9 (Homo sapiens), P11712;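 active = activation factor of 2 or more for CYP2C9 at a 5 µM dose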
PostGolgi ctrl – growth inhibition of yeast control strain, primary screen, counter-screen for post-Golgi transport modulator project | 98,000 tested, 5% active | AID 738, 2007 | inhibition, % at 10 µM | efflux-deficient yeast background strain, growth absorbance A615, 16 h
PostGolgi yeast – phenotypic screen on post-Golgi transport, primary screen. post-Golgi transport phenotypic cell assay. inhibition, % at 10 µM. 98,000 tested, 0.9% active;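 also: yeast cells grown in 1536-well plates; yeast grown about 18 h at 30C before absorbance read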
CYP2C19 act – human CYP2C19 activators, primary screen, biochemical, luminescence; activation factor at 5 µM; Cytochrome P450 2C19 (Homo sapiens), P33261; AID 1025, 2008; recombinant CYP2C19, luciferin-H EGE luminescence; stronger effect = higher value; 0 = fully inhibited enzyme, 1 = untreated enzyme; 96,000 tested, under 10 active;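 active = activation factor of at least 2 at 5 µM in the primary screen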
A number is an active result; - = inactive; ! = repeats disagree. Rule as the data show it, unless noted: active = inhibition above about 30%; inactive = the rest.

SMILES	CYP2C19 inhib	CYP2C9 inhib	CYP2C9 act	PostGolgi ctrl	PostGolgi yeast	CYP2C19 act
CCN(CCNc1ccc([N+](=O)[O-])c2cccnc12)S(=O)(=O)c1ccc(Cl)cc1	61	51	-	35	-	-
COc1ccccc1N1C(=O)NC(=O)C2(Cc3cc(C)ccc3N(C)C2)C1=O (stereo not drawn)	-	68	-	-	-	-
Fc1ccccc1N1CCN(Cc2c(F)cccc2F)CC1	100	63	-	-	-	-
CCCC(C)C1C(C#N)=C(N)Oc2c1c(=O)oc1ccccc21 (stereo not drawn)	-	70	-	36	-	-
Cc1c2cnn(CC(=O)N3CCC4(CC3)OCCO4)c(=O)c2c(C)n1Cc1ccc(F)cc1	53	-	-	-	-	-
Cc1cccc(N2CCc3c2nc2ccccc2c3N)c1	77!	65!	-	-	-	-
CCN(CC)C(=O)c1ccc(NC(=O)Cn2nc(C)c3ccccc3c2=O)cc1	66	-	-	-	-	-
COc1ccc(CN2CCN(c3ccccc3F)CC2)cc1O	74	-	-	-	-	-
O=C(COc1ccccc1)N1CCN(C/C=C/c2ccccc2)CC1	63	70	-	-	-	-
CN1C(=O)N(C)C(=O)C2(Cc3ccccc3N3CCOCC32)C1=O (stereo not drawn)	98	-	-	-	-	-
Fc1ccccc1N1CCN(Cc2ccc3c(c2)OCO3)CC1	-	-	-	-	-	-
COc1ccc(CN2CCN(c3ccccc3)CC2)c(C)c1C	83	-	-	-	-	-
COc1ccc2[nH]c(C)c(CCN3CCC(=O)C(C)C3C)c2c1 (stereo not drawn)	89	51	-	-	-	-
COc1ccc(C2C(C#N)=C(N)Oc3c2c(=O)oc2ccccc32)cc1Cn1cc([N+](=O)[O-])cn1 (stereo not drawn)	-	97	-	-	-	-
CCOc1cc(-c2nc3c(C)cccn3c2NCC2CCCO2)ccc1O (stereo not drawn)	-	-	-	-	-	-
CCC(CO)Nc1ccc([N+](=O)[O-])c2cccnc12 (stereo not drawn)	58	-	-	-	-	-
CCC(=Nc1cc(OC)ccc1OC)c1c(O)[nH]c(=O)[nH]c1=O	-	-	-	-	-	-
O=C(Cn1ncc2ccccc21)N1CCC2(CC1)OCCO2	55	-	-	-	-	-
CN1CCc2nc(SCC(=O)OC(C)(C)C)c(C#N)cc2C1	71	-	-	-	-	-
COc1ccccc1N1CCN(Cc2ccc(Cl)cc2Cl)CC1	56	-	-	-	-	-
Cc1cc(C)n2nc(SC(C)C(=O)N3CCC4(CC3)OCCO4)nc2n1 (stereo not drawn)	-	-	-	-	-	-
Cn1cccc1CN1CCN(C(=O)COc2ccccc2)CC1	-	-	-	-	-	-
CN(C)CCN=Cc1c(O)n(-c2cccc(C(F)(F)F)c2)c(=O)[nH]c1=O	-	-	-	-	-	-
O=C(Cc1ccccc1)N1CCN(C2CCCC2)CC1	-	-	-	-	-	-
CC(C)NS(=O)(=O)c1ccc(OCC(=O)N2CCN(C)CC2)cc1	-	-	-	-	-	-
SMILES	CYP2C19 inhib	CYP2C9 inhib	CYP2C9 act	PostGolgi ctrl	PostGolgi yeast	CYP2C19 act
O=C(COc1ccc(S(=O)(=O)N2CCCCC2)cc1)N1CCN(Cc2ccccc2)CC1	-	-	-	-	-	-
Cc1cc2c(C(F)(F)F)cc(=O)oc2c2c1NCCC2	-	-	2.4	-	-	-
Cc1cccc(CN2CCN(Cc3ccc(Cl)cc3)CC2)c1	-	-	-	-	-	-
COCCOC(=O)C1=C(C)OC(N)=C(C(=O)OC)C12C(=O)Nc1ccccc12 (stereo not drawn)	-	-	-	-	-	-
Cc1cccc(C2=NCC(=O)N(CC(=O)NCc3ccco3)c3sc4c(c32)CCCC4)c1	51	59	-	-	-	-
CCn1c(=O)n(CC(=O)N2CCC3(CC2)OCCO3)c(=O)c2ccccc21	-	-	-	-	-	-
CCOc1c(P(=S)(N(C)C)N(C)C)c(C)nn1-c1ccccc1	89	78	-	-	-	-
Cc1ccc(Cl)cc1-n1c(O)c(C=NCCCN2CCOCC2)c(=O)[nH]c1=O	-	-	-	-	-	-
Nc1c(C(=O)NCCc2ccccc2)c2nc3ccccc3nc2n1CCN1CCOCC1	67	97	-	40	50	-
Cc1ccc2c(c1)CC1(CN2C)C(=O)NC(=O)N(c2ccccc2C)C1=O (stereo not drawn)	-	-	-	-	-	-
CCOc1ccc(-n2c(O)c(C=Nc3ccc(N4CCOCC4)cc3)c(=O)[nH]c2=O)cc1	-	-	-	-	-	-
CC(=NCCCn1ccnc1)c1c(O)n(C)c(=O)n(C)c1=O	-	-	-	-	-	-
C=CCn1c(O)c(C(C)=NCc2cc(OC)cc(OC)c2)c(=O)[nH]c1=O	83	85	-	-	-	-
COc1ccc(C2=NCC(=O)N(CC(=O)NCc3ccco3)c3sc4c(c32)CCCC4)cc1	-	-	-	-	-	-
Cc1ccc2c(c1)CC1(CN2C)C(=O)NC(=O)N(c2cccc(C)c2C)C1=O (stereo not drawn)	-	-	-	-	-	-
CCN(CC)C(=O)c1ccc(NC(=O)CSc2nnnn2-c2cc(OC)ccc2OC)cc1	-	-	-	-	-	-
Cc1ccc(O)c(CN2CCN(c3ccccc3)CC2)c1	93	72	-	-	-	-
COc1ccc(N2CCN(C(CNC(=O)Oc3ccccc3)c3cccnc3)CC2)cc1 (stereo not drawn)	-	-	-	-	-	-
FC(F)(F)c1ccccc1CN1CCN(Cc2ccccc2)CC1	69	-	-	-	-	-
CN(C)C1(c2nnnn2-c2ccc(Cl)cc2)CCCCC1	93	-	-	-	-	-
O=C1CN=C(c2ccccc2)c2ccccc2N1Cc1ccc(C(F)(F)F)cc1	-	-	-	42	-	-
COc1ccc(CCNCc2ccncc2)cc1OC	66	52	-	-	-	-
CC1(C)CN2C(c3ccc(Cl)cc3)N2C1 (stereo not drawn)	-	-	-	-	-	-
CCc1c(C)nc(N)nc1N1N=C1SCC(N)=O	-	-	-	-	-	-
O=C1CSC2(CN3CCC2CC3)N1 (stereo not drawn)	-	-	-	-	-	-
